“And” between values parts separate entries of the source, which are not always exact repeats. Equal values may be shown once. Records with an inconclusive call do not appear. The source holds several records for some structures; these can differ, active in one and inactive in another. The source made the active and inactive calls. Unless noted, calls come from the whole dose curve; as a rule, active = well fitted curve in the direction sought with a large enough effect in the repeat runs; inconclusive = weak or mixed curves; inactive = no such curve, though single readings can be large; an effect the other way counts as inactive or inconclusive.

The nature of experiment [1]: qHTS assay to identify small molecule antagonists of the glucocorticoid receptor (GR) signaling pathway - cell viability counter screen (AID 720693). Note: nearly all actives have a fitted effect of over 55% in size.
Experiment [2] can be described thus: qHTS assay for identifying genotoxic compounds that show differential cytotoxicity against isogenic chicken DT40 cell lines with known DNA damage response pathways - wild type cell line (AID 743012). Note: nearly all actives have a fitted effect of over 60% in size. Note: potency is the fitted concentration of half-maximal effect. An outline of the steps:
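Endpoint: CellTiter-Glo luminescence, 30 min RT. Cells: wild type DT40, 300/well. Exposure: compounds in DMSO, 40 h, 37 C/5% CO2, after ~0.5 h pre-incubation.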

Experiment [3] is described as follows: qHTS assay for identifying genotoxic compounds that show differential cytotoxicity against isogenic chicken DT40 cell lines with known DNA damage response pathways - Rev3 mutant cell line (AID 743014). Note: nearly all actives have a fitted effect of over 55% in size. Note: potency is the fitted concentration of half-maximal effect. A general note: qHTS replaces the single test concentration by a dilution series.
Experiment [4] can be described thus: qHTS assay for identifying genotoxic compounds that show differential cytotoxicity against isogenic chicken DT40 cell lines with known DNA damage response pathways - Rad54/Ku70 mutant cell line (AID 743015). Note: nearly all actives have a fitted effect of over 60% in size. Note: potency is the fitted concentration of half-maximal effect.
Experiment [5] in a line: qHTS assay to identify small molecule antagonists of the androgen receptor (AR) signaling pathway - cell viability counter screen (AID 743033; note: nearly all actives have a fitted effect of over 45% in size; note: potency is the fitted concentration of half-maximal effect).
Experiment [6] is described as follows: qHTS assay to identify small molecule antagonists of the androgen receptor (AR) signaling pathway using the MDA cell line - cell viability counter screen (AID 743041; note: nearly all actives have a fitted effect of over 45% in size; note: potency is the fitted concentration of half-maximal effect). Summed up: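 Using the breast carcinoma line MDA-kb2 AR-luc, test chemicals were co-incubated with R1881 for 16 h; CellTiter-Fluor reagent, added at 15.5 h, provided a fluorescence measure of live cells.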

The nature of experiment [7]: qHTS assay to identify small molecule antagonists of the thyroid receptor (TR) signaling pathway - cell viability counter screen (AID 743064). Note: nearly all actives have a fitted effect of over 50% in size. Note: potency is the fitted concentration of half-maximal effect. Summed up: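 In-well cytotoxicity read by CellTiter-Fluor (30 min, 37 C) following 23.5 h exposure of GH3 cells bearing a TRE-luciferase sensor. Compounds were added alongside 1 nM (final) T3 to drive TR transactivation.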
Experiment [8] has as its system thyroid hormone receptor (rat, GH3 cells). Kind of experiment: qHTS assay to identify small molecule agonists of the thyroid receptor (TR) signaling pathway (AID 743066; calls by dose curve).
Experiment [9] can be described thus: qHTS assay to identify small molecule antagonists of the estrogen receptor alpha (ER-alpha) signaling pathway - cell viability counter screen (AID 743074; calls by dose curve; note: nearly all actives have a fitted effect of over 45% in size).
The nature of experiment [10]: qHTS assay to identify small molecule antagonists of the estrogen receptor alpha (ER-alpha) signaling pathway using the BG1 cell line - cell viability counter screen (AID 743081).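 Note: compound given together with 17beta-estradiol as the ER stimulus; series mostly up to about 70 µM; nearly all actives have a fitted effect of over 45% in size.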
A further experiment addresses Aromatase (Homo sapiens) (UniProt P11511). Kind of experiment: qHTS assay to identify aromatase inhibitors (AID 743083). Note: nearly all actives have a fitted effect of over 55% in size. Note: potency is the fitted concentration of half-maximal effect.
For experiment [11], the target named is Estrogen receptor (Homo sapiens) (UniProt P03372). Kind of experiment: qHTS assay to identify small molecule antagonists of the estrogen receptor alpha (ER-alpha) signaling pathway (AID 743069; active = well fitted curve in the direction sought with a large enough effect in the signal ratio in the repeat runs, not every such curve was filed as active; the % refers to the signal ratio). Summed up: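 Fluorescence intensity from a beta-lactamase FRET substrate served as the read-out. Cells: HEK293 with stably integrated ER-alpha-UAS-bla reporter. Agonist 17beta-estradiol was co-added with compounds; incubation 18 hr at 37C, substrate 2 hr at room temperature.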
Chain of Estrogen receptor (Homo sapiens) (P03372 whole entry, looked up): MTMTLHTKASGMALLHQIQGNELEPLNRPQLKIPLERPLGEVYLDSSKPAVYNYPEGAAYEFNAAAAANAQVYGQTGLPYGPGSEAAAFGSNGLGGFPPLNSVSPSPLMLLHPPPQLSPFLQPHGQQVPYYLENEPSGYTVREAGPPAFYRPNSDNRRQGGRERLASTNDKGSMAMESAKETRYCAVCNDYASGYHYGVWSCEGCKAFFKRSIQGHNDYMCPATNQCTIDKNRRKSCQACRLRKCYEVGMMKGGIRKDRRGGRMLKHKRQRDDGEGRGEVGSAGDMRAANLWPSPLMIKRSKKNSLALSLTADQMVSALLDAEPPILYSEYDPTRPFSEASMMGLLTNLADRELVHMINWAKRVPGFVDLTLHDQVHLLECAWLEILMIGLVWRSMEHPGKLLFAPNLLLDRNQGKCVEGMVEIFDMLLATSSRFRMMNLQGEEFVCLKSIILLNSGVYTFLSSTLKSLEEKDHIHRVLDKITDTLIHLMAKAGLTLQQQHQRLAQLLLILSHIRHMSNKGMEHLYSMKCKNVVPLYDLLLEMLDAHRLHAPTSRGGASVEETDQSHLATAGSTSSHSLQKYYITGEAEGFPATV

The target is the same in experiment [12]. Kind of experiment: qHTS assay to identify small molecule agonists of the estrogen receptor alpha (ER-alpha) signaling pathway (AID 743075; calls by dose curve).
The target is the same in experiment [13]. The experiment can be described thus: qHTS assay to identify small molecule agonists of the estrogen receptor alpha (ER-alpha) signaling pathway using the BG1 cell line (AID 743079). Note: nearly all actives have a fitted effect of over 20% in size. Note: potency is the fitted concentration of half-maximal effect.
Experiment [14] can be described thus: qHTS assay to identify small molecule antagonists of the estrogen receptor alpha (ER-alpha) signaling pathway using the BG1 cell line (AID 743080; calls by dose curve;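 note: BG1 cells stimulated with 17beta-estradiol alongside compound; series mostly up to about 70 µM; nearly all actives have a fitted effect of over 25% in size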). An outline of the steps:
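Readout is ONE-Glo luminescence, taken 30 min at room temperature after reagent addition, preceded by a CellTiter-Fluor viability read; BG1-Luc-4E2 cells had received compound and 17beta-estradiol for 21.5 h at 37 C.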

A short description of experiment [15]: qHTS assay to identify small molecule antagonists of the thyroid receptor (TR) signaling pathway (AID 743065). Note: nearly all actives have a fitted effect of over 55% in size. Note: potency is the fitted concentration of half-maximal effect. An outline of the steps: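 Antagonism measured as loss of luciferase signal in GH3 cells stably carrying a TRE-luciferase reporter, co-treated with compound and T3 (1 nM final) for 23.5 h at 37 C. Viability was read in the same well by CellTiter-Fluor.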

Chain of Aromatase (Homo sapiens) (P11511 whole entry, looked up): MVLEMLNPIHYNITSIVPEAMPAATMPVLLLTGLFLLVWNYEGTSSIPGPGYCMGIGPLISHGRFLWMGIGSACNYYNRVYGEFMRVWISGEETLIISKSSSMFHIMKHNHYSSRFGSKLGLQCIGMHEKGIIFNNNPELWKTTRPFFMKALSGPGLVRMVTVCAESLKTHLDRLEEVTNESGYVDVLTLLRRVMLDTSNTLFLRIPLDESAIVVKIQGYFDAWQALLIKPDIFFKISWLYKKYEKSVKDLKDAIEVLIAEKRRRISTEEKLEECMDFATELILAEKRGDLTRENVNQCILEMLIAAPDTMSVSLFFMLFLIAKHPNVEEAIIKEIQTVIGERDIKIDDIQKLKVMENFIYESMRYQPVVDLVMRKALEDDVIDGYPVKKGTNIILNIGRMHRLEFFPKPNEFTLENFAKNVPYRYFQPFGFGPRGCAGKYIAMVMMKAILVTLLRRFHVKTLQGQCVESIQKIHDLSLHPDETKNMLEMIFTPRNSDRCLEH

In the case of `Cc1ccc(C)o1`, the Potency result in experiment [1], in experiment [2], in experiment [3], in experiment [4], in experiment [5] and in [6] was “inactive” in each case. The Potency result (in [7]; in [8]; in experiment [10]; with Aromatase (Homo sapiens)) was “inactive” each time. The molecule was called inactive in [9].
For the molecule `ClC(Cl)(Cl)c1ccc(C(Cl)(Cl)Cl)cc1`, the Potency entry in experiment [1], in experiment [2], in experiment [3], in experiment [4], in experiment [5] and in experiment [6] was “inactive” in each case. The Potency result in [7], in experiment [8], in experiment [11], in experiment [12], in [13] and in [14] was “inactive” throughout. In experiment [10], the Potency result is “inactive”. In addition, the outcome in experiment [9] was inactive.
Take `Cc1cccc(Oc2ccccc2)c1`: the Potency result in experiment [1], in [2], in experiment [3], in experiment [4], in [5] and in [6] was “inactive” in each case. Also, the Potency entry in experiment [7], in experiment [8], in [11], in experiment [12], in [13] and in experiment [14] was “inactive” each time. Moreover, in experiment [10], the Potency entry was “inactive”. For the same molecule, the molecule was called inactive in experiment [9].
Consider `N#CCCNCCC#N`, for which the Potency entry in experiment [1], in [2], in experiment [3], in experiment [4], in [5] and in [6] was “inactive” throughout. For the same molecule, the Potency entry in experiment [7], in experiment [8], in experiment [11], in experiment [12], in [13] and in experiment [14] was “inactive” each time. Further, the Potency entry in experiment [10] was “inactive”. For the same molecule, the outcome in [9] was inactive.
Consider `CCCCOC(=O)/C=C\C(=O)OCCCC`, for which the Potency entry in experiment [1], in [2], in experiment [3], in [4], in [5] and in experiment [6] was “inactive” throughout. Also, the Potency entry in experiment [7], in experiment [8], in experiment [11], in experiment [12], in [13] and in [14] was “inactive” throughout. Further, the Potency result (in [10]; in the experiment with Aromatase (Homo sapiens)) was “inactive” in each case. Besides, the call in experiment [9] was inactive.
On to `Cc1ccccn1`, for which the Potency entry in [1], in experiment [2], in [3], in [4], in experiment [5] and in experiment [6] was “inactive” throughout. The Potency result (in experiment [7]; in experiment [15]; in experiment [8]; in experiment [10]; with Aromatase (Homo sapiens)) was “inactive” throughout. Further, in [9], the molecule was classed as inactive.
With `CC/C(=C\C(=N/O)C(N)=O)C(C)[N+](=O)[O-]` (centres undefined), the Potency entry in experiment [1], in experiment [5], in experiment [6], in [7], in [8] and in experiment [12] was “inactive” each time. The Potency result (in experiment [13]; in [14]; in experiment [10]; with Aromatase (Homo sapiens)) was “inactive” throughout. Further, the Potency in experiment [2] was 30.6 µM (active); in experiment [3] it was 24.3 µM (active); in experiment [4], 30.6 µM (active). Besides, in [9], the result was inactive.
On to `CC(=O)Nc1ccc(/C=N/NC(N)=S)cc1`, for which the Potency result in [1], in [2], in [3], in experiment [4], in experiment [5] and in [6] was “inactive” in each case. The Potency entry (in experiment [7]; in experiment [15]; in experiment [8]; in experiment [10]; with Aromatase (Homo sapiens)) was “inactive” in each case. Moreover, the result in experiment [9] was inactive.
For `COCCCCCCCCOCCC[Si](C)(O[Si](C)(C)C)O[Si](C)(C)C`, the Potency result in experiment [1], in experiment [7] and in experiment [8] was “inactive” each time. Moreover, the Potency is 5.45 µM (active) in experiment [2]; 6.11 µM (active) in experiment [3]; 6.11 µM (active) in [4]; 6.92 µM (active) in [5]; 21.7 µM (active) in [6]; 19.3 µM (active) in the experiment with Aromatase (Homo sapiens).
As for `Cc1ccc(C(=O)C(C)CN2CCCCC2)cc1` (centres undefined), the Potency entry in experiment [1], in [5], in experiment [6], in experiment [7], in [8] and in experiment [11] was “inactive” each time. For the same molecule, the Potency result (in [12]; in [14]; in experiment [10]; with Aromatase (Homo sapiens)) was “inactive” each time. The Potency in experiment [2] is 23.7 µM (active) and 26.6 µM (active); in experiment [3] it was 29.8 µM (active); in [4], 26.6 µM (active); in experiment [13] it was 26.6 µM (active) and inactive. The molecule was called inactive in experiment [9].
For the molecule `CC(O)C1CCCCC1` (centres undefined), the Potency result in experiment [1], in [2], in experiment [3], in experiment [4], in experiment [5] and in experiment [6] was “inactive” each time. The Potency entry (in experiment [7]; in experiment [15]; in experiment [8]; in experiment [10]; with Aromatase (Homo sapiens)) was “inactive” throughout.
In the case of `O=c1c2ccccc2nnn1CCl`, the Potency entry in experiment [1], in [2], in experiment [3], in experiment [4], in experiment [5] and in [6] was “inactive” in each case. The Potency result in experiment [7], in experiment [8], in experiment [11], in experiment [12], in experiment [13] and in experiment [10] was “inactive” each time. For the same molecule, in the experiment with Aromatase (Homo sapiens), the Potency result is “inactive”. Further, the result in [9] was inactive.
Consider `CN1CCN(C2=Nc3cc(Cl)ccc3Nc3ccccc32)CC1`, for which the Potency entry in [1], in [5], in experiment [6], in experiment [12], in experiment [14] and in experiment [10] was “inactive” throughout. The Potency entry with Aromatase (Homo sapiens) was “inactive”. Also, the Potency in experiment [2] was 21.1 µM (active); in [3], 26.6 µM (active); in [4], 26.6 µM (active); in experiment [7] it was 13.3 µM (active); in [15], 23.7 µM (active). Further, the molecule was classed as inactive in experiment [9].
Take `OC(CCN1CCCCC1)(c1ccccc1)C1CCCCC1` (centres undefined): the Potency result in [1], in experiment [3], in [4], in experiment [5], in experiment [6] and in [7] was “inactive” throughout. For the same molecule, the Potency result (in experiment [8]; in [11]; in experiment [12]; in experiment [13]; in experiment [10]; with Aromatase (Homo sapiens)) was “inactive” throughout. Also, the Potency in [2] is 26.6 µM (active). Besides, the result in [9] was inactive.
In the case of `Cn1c(NCCN(CCO)CCCc2ccc([N+](=O)[O-])cc2)cc(=O)n(C)c1=O`, the Potency entry in [1], in [2], in experiment [3], in [4], in experiment [5] and in experiment [6] was “inactive” throughout. For the same molecule, the Potency result (in experiment [7]; in [8]; in experiment [10]; with Aromatase (Homo sapiens)) was “inactive” each time. The molecule was classed as inactive in [9].
With `Nc1nc(N)c(-c2ccccc2)s1`, the Potency result in experiment [1], in experiment [2], in [3], in experiment [4], in [5] and in experiment [6] was “inactive” each time. Also, the Potency entry (in experiment [7]; in experiment [15]; in [8]; in experiment [10]; with Aromatase (Homo sapiens)) was “inactive” each time. In addition, the outcome in [9] was inactive.
Take `CCCCOc1cc(C(=O)OCCN(CC)CC)ccc1N`: the Potency result in [1], in experiment [5], in experiment [6], in [7], in experiment [8] and in [11] was “inactive” in each case. The Potency entry (in [12]; in experiment [13]; in experiment [14]; in experiment [10]; in the experiment with Aromatase (Homo sapiens)) was “inactive” in each case. Also, the Potency in experiment [2] is 10.1 µM (active); in experiment [3] it was 2.54 µM (active); in experiment [4], 8.04 µM (active). For the same molecule, the call in [9] was inactive.
In the case of `c1ccc(CNCc2ccccc2)cc1`, the Potency entry in experiment [1], in experiment [5], in [6], in experiment [7], in [8] and in experiment [11] was “inactive” throughout. In addition, the Potency result (in [12]; in [13]; in experiment [14]; in experiment [10]; with Aromatase (Homo sapiens)) was “inactive” throughout. For the same molecule, the Potency in experiment [2] was 54.5 µM (active); in [3], 30.6 µM (active); in experiment [4] it was 43.3 µM (active). Besides, the molecule was called inactive in experiment [9].
On to `O=[N+]([O-])c1cccc(Cl)c1Cl`, for which the Potency result in experiment [1], in experiment [2], in experiment [3], in experiment [4], in [5] and in [6] was “inactive” in each case. The Potency entry in experiment [7], in [11], in experiment [12], in experiment [13], in experiment [14] and in experiment [10] was “inactive” throughout. Also, the Potency entry with Aromatase (Homo sapiens) was “inactive”. Further, the molecule was called inactive in experiment [9].

(Values after PubChem BioAssay (Tox21).)
